# In the library only some 2.4% were active in any assay of this set; here they are far more common.
# ULK1 primary: ULK1 kinase inhibitors, primary screen, biochemical, AlphaScreen | AlphaScreen Atg13 phosphorylation by ULK1, luminescence | inhibition, % at 5.96 µM | actives 1.9% (n = 30,000) | Serine/threonine-protein kinase ULK1 (Homo sapiens), O75385 | AID 1259251, 2017; in the data active = inhibition above about 43%
# ASK1 inh: ASK1 kinase inhibitors, primary screen, biochemical, AlphaScreen; AlphaScreen MKK6 phosphorylation by ASK1, luminescence; AID 1159602, 2016; actives 0.99% (n = 22,000); inhibition, % at 7.44 µM; Mitogen-activated protein kinase kinase kinase 5 (Homo sapiens), Q99683; in the data active = inhibition above about 35%
# TruHits interf: AlphaScreen signal interference by compounds, dose response, artefact control for ASK1 inhibitor project, biochemical, TruHits beads. shares compounds with ASK1 inh. signal interference counterscreen. IC50, µM. actives 20% (n = 220). AID 1159604, 2016;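 active = IC50 of 10 µM or lower in the counterscreen; inactive = IC50 above 10 µM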;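 note: loss of AlphaScreen light from TruHits beads alone with no ASK1 enzyme present; potency of signal reduction so a low IC50 flags an assay artifact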
# Numbers stand for hits; - = inactive; . = not tested or not shown; ! = not active in a repeat.
SMILES,ULK1 primary,ASK1 inh,TruHits interf
O=C(NCCCN1CCCC1=O)c1cc(Nc2ccc(N3CCOCC3)cc2)nc2ccccc12,-,-,.
CNC(=O)c1ccccc1Nc1cc(Nc2ccc(C(=O)N3CCOCC3)cn2)ncc1C(F)(F)F,86,-,.
CCN(CC)c1nc(Nc2ccc3c(c2)OCO3)nc(N2CCC(N3CCOCC3)CC2)n1,-,39,-
CN(C)c1cccc(Nc2nc(NC3CCN(Cc4ccccc4)CC3)c3ncn(-c4ccccc4)c3n2)c1,-,-,.
Cc1cc(Nc2ccccc2)nc(N2CCN(Cc3ccc4c(c3)OCO4)CC2)n1,-,-,.
CC(=O)Nc1ccc(Nc2nc(Nc3ccc(C(F)(F)F)cc3)nc3c2ncn3-c2ccsc2)cc1,-,-,.
CCCN1CCN(c2c(Cl)cccc2NC(=O)c2ccccn2)CC1,-,-,.
CCCNc1nc(Nc2ccc(N3CCOCC3)cc2)ncc1C,-,-,.
COc1ccc(CCNc2ccnc(Nc3cccc(N(C)C)c3)n2)cc1,-,38,-
Cc1nn(C)c(C)c1-c1nc(NCCCN2CCCC2=O)c2ncn(-c3ccsc3)c2n1,-,-,.
COc1c(-c2cnn(C)c2)ccc2cnc(Nc3ccc(-n4cnc(N5CCOCC5)n4)cc3)nc12,82.7,42.3,-
CC(C)n1cnc2c(NCc3nc4ccccc4[nH]3)nc(Nc3ccccn3)nc21,-,-,.
CC(C)NC(=O)c1cccc(NC(=O)Nc2ccc(-c3cn[nH]c3)cc2)c1,-,-,.
O=C(Cc1cn(-c2ccc(N3CCOCC3)nn2)c2ccccc12)Nc1ccccc1,-,-,.
O=C(Nc1ccc(N2CCOCC2)cc1)c1cnc(NCCN2CCOCC2)s1,-,-,.
c1ccc(N2CCN(c3nc(Nc4ccc(N5CCOCC5)cc4)c4ncn(C5CCCCC5)c4n3)CC2)nc1,64,44,-
CC(C)CNC(=O)c1ccc2c(c1)CC(c1nc3ncc(-c4ccnc(N)n4)cc3[nH]1)CO2 (stereo not drawn),-,42,-
CCNc1nc(Nc2ccc3c(c2)OCO3)c2ncn(-c3ccccc3)c2n1,-,-,.
O=C(O)c1nsnc1C(O)C(O)C(=O)O (stereo not drawn),-,.,.
O=C(Nc1ccc(Oc2ccccc2)cc1)c1cc(N2CCc3ccccc3C2)nc2ccccc12,-,-,.
Cc1ccc(-c2cccc3cnc(Nc4ccc(F)cc4F)nc23)cn1,-,-,.
CN(C)c1cccc(Nc2nc(NCCOc3ccccc3)c3[nH]cnc3n2)c1,-,-,.
COc1cc(N2CCOCC2)ccc1Nc1cc(Nc2ccccc2-c2ncccn2)c(C(F)(F)F)cn1,-,-,.
c1cc(-n2cnc3c(Nc4ccc(N5CCOCC5)cc4)nc(NCc4ccc5c(c4)OCO5)nc32)cs1,-,41,-
O=c1[nH]cccc1-c1ccc(Nc2nccc(-c3ccc4nc(C5CC5)[nH]c(=O)c4c3)n2)cc1,70,43,-
SMILES,ULK1 primary,ASK1 inh,TruHits interf
Cc1cc(C)cc(CN2CCN(c3cccc(S(C)(=O)=O)c3)C2=O)c1,-,.,.
Cn1cc(-c2ccc3cnc(Nc4ccc(-n5cnc(N6CCOCC6)n5)cc4)nc3c2OCCN2CCOCC2)cn1,-,-,.
Cc1cc(NCCO)nc(Nc2cccc(N(C)C)c2)n1,-,-,.
COc1cc(Nc2cc(C(=O)NCCN3CCOCC3)ccn2)cc(OC)c1OC,-,-,.
Cc1ncn(-c2ccc(Nc3nccc(-c4ccc(C#N)c(N5CCOCC5)c4)n3)cc2)n1,-,-,.
c1cc(-n2cnc3c(NC4CC4)nc(Nc4ccc(N5CCOCC5)cc4)nc32)cs1,-,43,-
Cc1cc(NC2CCN(Cc3ccccc3)CC2)nc(Nc2ccc(N3CCOCC3)cc2)n1,-,40.0,-
Cc1ccc(-c2ncn(-c3ccc(Nc4ncc(Cl)c(-c5ccnn5C)n4)cc3)n2)cn1,-,43,-
Cc1ccc(-c2cccc3cnc(Nc4ccc(-n5cnc(C)n5)cc4)nc23)cn1,-,39,-
Nc1nc(NCCN2CCOCC2)cc(N2CCN(c3ccccn3)CC2)n1,-,-,.
CC(C)n1cnc2c(NCc3nc4ccccc4[nH]3)nc(N3CCN(c4ccccn4)CC3)nc21,-,-,.
CC(C)n1cnc2c(Nc3ccc(N4CCOCC4)cc3)nc(Nc3ccc(-n4ccnc4)cc3)nc21,67,36,-
O=C(Nc1ccc2c(c1)OCO2)c1cnc(Br)s1,-,-,.
Cc1ccc(-c2cccc3cnc(Nc4ccc(-n5cnc(-c6ccccn6)n5)cc4)nc23)cn1,-,-,.
COc1cc2nc(Nc3ccc(C(F)(F)F)cc3)nc(NCCc3ccc(O)cc3)c2cc1OC,-,-,.
c1cncc(CNc2nc(Nc3ccc(N4CCOCC4)cc3)nc3c2ncn3C2CCCCC2)c1,-,36,-
Cn1cc(-c2ccc3cnc(Nc4ccc(-n5cnc(N6CCOCC6)n5)cc4)nc3c2)cn1,56.2,47.9,-
CC(C)n1cnc2c(NCCOc3ccccc3)nc(Nc3ccc(-n4ccnc4)cc3)nc21,-,-,.
CC(=O)Nc1ccc(Nc2nc(-c3cccc(C(C)=O)c3)nc3c2ncn3C(C)C)cc1,-,-,.
CCCNc1nc(-c2ccc(N3CCN(C)CC3)cc2)nc2c1ncn2-c1ccccc1,-,-,.
CC(C)NC(=O)c1cccc(NC(=O)Nc2ccc(-c3ccnc4[nH]ccc34)cc2)c1,-,39,-
CC(C)n1cnc2c(NCc3cccc(C(F)(F)F)c3)nc(Nc3ccc(N4CCOCC4)cc3)nc21,-,55!,6.4
Fc1cc(-c2ccnc(Nc3ccc(-n4ccnn4)cc3)n2)cc(N2CCOCC2)c1,-,-,.
CCCNC(=O)c1cnc(NCc2ccc3c(c2)OCO3)s1,-,-,.
Nc1cccc(-c2nc3ncnc(NCCOc4ccccc4)c3[nH]2)c1,-,-,.
SMILES,ULK1 primary,ASK1 inh,TruHits interf
Cc1cnc(-c2cccs2)nc1NCCCN1CCCC1=O,-,-,.
CN(C)c1cccc(Nc2nc(NCCc3ccc(O)cc3)c3ncn(C4CCCCC4)c3n2)c1,-,37.7,-
Oc1ccc(CCNc2nc(N3CCN(c4ccccn4)CC3)nc3c2ncn3-c2ccsc2)cc1,-,39,-
CCCNC(=O)c1cccc(-c2csc3ccccc23)c1,-,-,.
COc1ccc(CCNc2nc(Nc3ccc(N4CCOCC4)cc3)nc3c2ncn3-c2ccsc2)cc1,-,37.3,7.4
COc1ccc(CCNc2nc(Nc3ccc(N4CCOCC4)cc3)nc3cc(OC)c(OC)cc23)cc1,-,53,6.8
O=C(NCc1ccccc1)c1ccnc(Nc2ccncn2)c1,-,-,.
Cc1ncn(-c2ccc(Nc3ncc4cccc(-c5ccc(N6CCOCC6)nc5)c4n3)cc2)n1,-,-,.
O=C1CCCN1CCCNc1nc(NCCCN2CCCC2=O)c2[nH]cnc2n1,-,-,.
CCCNc1cc(-c2ccc(N3CCOCC3)nc2)nc(N)n1,-,-,.
Cc1n[nH]c(C)c1-c1ccc2cnc(Nc3ccc(-n4cnc(N5CCOCC5)n4)cc3)nc2c1,-,-,.
CC(C)c1nc2ccc(-c3cnn(-c4ccc(CN5CCOCC5)cc4)c3)cc2c(=O)[nH]1,-,-,.
c1ccc(CNc2cc(Nc3ccncc3)ncn2)cc1,-,-,.
COc1cc2nc(Nc3ccc(N4CCOCC4)cc3)nc(NCCOc3ccccc3)c2cc1OC,-,57,5.8
CN(C)c1cccc(Nc2cc(Nc3ccccc3)ncn2)c1,-,37,-
Cc1noc(C)c1-c1cc(C(=O)NCCN(C(C)C)C(C)C)ccn1,-,-,.

# Bioassay records (PubChem)
